Results filed as inconclusive are left out. The source made the active and inactive calls. The call rests on the fitted dose curve; in most records, active means well fitted curve in the direction sought with a large enough effect; inconclusive means small, poorly fitted or top-dose-only effect, or another doubt; inactive means no such curve, though single readings can be large; an effect the other way counts as inactive or inconclusive.

The results in this text go back to PubChem BioAssay (NCATS).

The nature of test [1]: qHTS of pediatric cancer cell lines to identify multiple opportunities for drug repurposing: Primary screen for RD cells (AID 1347104). Further: nearly all actives have a fitted effect of over 55% in size. Summed up: (§1)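 500-1,000 cells/well; 5 h pre-incubation 37 °C/5% CO2; compound pinned; 48 h; CellTiter-Glo, 15 min RT; luminescence. MIPE 11-pt from 0.78 nM, NPC 8-pt from 0.59 nM final. Bortezomib 2.3 µM final as positive control.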
A general note: In qHTS, concentration-response curves come from the screen itself.

Test [2] in a line: qHTS of pediatric cancer cell lines to identify multiple opportunities for drug repurposing: Primary screen for MG 63 (6-TG R) cells (AID 1347105). Further: nearly all actives have a fitted effect of over 50% in size. The method, boiled down:
as §1

A short description of test [3]: qHTS of pediatric cancer cell lines to identify multiple opportunities for drug repurposing: Primary screen for control Hh wild type fibroblast cells (AID 1347106).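 Further: series mostly up to about 46 µM; a drop in luminescence marks cytotoxicity and a rise apparent proliferation; nearly all actives have a fitted effect of over 55% in size.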 Summed up: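 Viability after 48 h compound treatment at 37C, 500-1,000 cells/well, read as ATP luminescence with CellTiter-Glo. Primary screens used 11-point (MIPE, 0.78 nM-46 µM) or 8-point (NPC, 0.59 nM-46 µM) final concentrations; follow-up screens used 11-point dilutions.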

A short description of test [4]: qHTS of pediatric cancer cell lines to identify multiple opportunities for drug repurposing: Primary screen for Rh30 cells (AID 1347107). Further: series mostly up to about 46 µM; nearly all actives have a fitted effect of over 75% in size. Summed up:
(§2)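 Cells (500-1,000/well) in growth media were settled 5 h at 37 degrees C, then given compounds for 48 h. Viability was read as CellTiter-Glo luminescence. Primary runs used MIPE at 11 points (0.78 nM-46 µM) and NPC at 8 points (0.59 nM-46 µM); follow-ups used 11 points.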

A short description of test [5]: qHTS of pediatric cancer cell lines to identify multiple opportunities for drug repurposing: Primary screen for Rh41 cells (AID 1347108).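 Further: series mostly up to about 46 µM; luminescence drop marks cytotoxic hits; nearly all actives have a fitted effect of over 70% in size.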 The method, boiled down:
as §1

Test [6] is described as follows: qHTS of pediatric cancer cell lines to identify multiple opportunities for drug repurposing: Confirmatory screen for NB1643 cells (AID 1347109). Further: potency means the concentration at half of the fitted maximal effect; nearly all actives have a fitted effect of over 45% in size. Summed up: as §2
A short description of test [7]: qHTS of pediatric cancer cell lines to identify multiple opportunities for drug repurposing: Confirmatory screen for SK-N-MC cells (AID 1347111).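 Further: potency means the concentration at half of the fitted maximal effect; cells exposed to compound for 48 h before the readout; nearly all actives have a fitted effect of over 70% in size.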 Summed up:
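Metabolically active cells were quantified by ATP-dependent luminescence (CellTiter-Glo, 15 min at room temperature) following 48 h treatment. Cells had been plated at 500-1,000 per well and settled for 5 h beforehand.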

A short description of test [8]: qHTS of pediatric cancer cell lines to identify multiple opportunities for drug repurposing: Confirmatory screen for LAN-5 cells (AID 1347113). Further: nearly all actives have a fitted effect of over 65% in size. Further: potency means the concentration at half of the fitted maximal effect. Summed up: as §2
Test [9] can be described thus: qHTS of pediatric cancer cell lines to identify multiple opportunities for drug repurposing: Confirmatory screen for DAOY cells (AID 1347114). Further: nearly all actives have a fitted effect of over 65% in size. Summed up: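 Viability measured as metabolically active cells via CellTiter-Glo luminescence following 48 hours of compound exposure, 11-point dilutions in confirmatory testing. 500-1,000 cells/well plated 5 hours before dosing; controls were DMSO and 2.3 µM bortezomib.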

Test [10] can be described thus: qHTS of pediatric cancer cell lines to identify multiple opportunities for drug repurposing: Confirmatory screen for MG 63 (6-TG R) cells (AID 1347119). Further: potency means the concentration at half of the fitted maximal effect; nearly all actives have a fitted effect of over 55% in size. The method, boiled down: as §2
Test [11] can be described thus: qHTS of pediatric cancer cell lines to identify multiple opportunities for drug repurposing: Confirmatory screen for Rh41 cells (AID 1347123).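 Further: potency means the concentration at half of the fitted maximal effect; 48 h compound exposure; nearly all actives have a fitted effect of over 60% in size.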 The method, boiled down:
as §2

Test [12] in a line: qHTS of pediatric cancer cell lines to identify multiple opportunities for drug repurposing: Confirmatory screen for Rh18 cells (AID 1347125). Further: potency means the concentration at half of the fitted maximal effect; nearly all actives have a fitted effect of over 55% in size. The method, boiled down: as §2
Test [13] is described as follows: qHTS of pediatric cancer cell lines to identify multiple opportunities for drug repurposing: Confirmatory screen for Rh30 cells (AID 1347126). Summed up:
as §2

Test [14] can be described thus: qHTS of pediatric cancer cell lines to identify multiple opportunities for drug repurposing: Confirmatory screen for A673 cells (AID 1347110).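 Further: cells exposed to compound for 48 h before the viability read; nearly all actives have a fitted effect of over 65% in size.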 The method, boiled down:
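A673 cells seeded at 500-1,000 cells/well, rested 5 h, then dosed; primary MIPE 11-point (0.78 nM to 46 µM), NPC (0.59 nM to 46 µM); confirmatory 11-point. CellTiter-Glo luminescence after 48 h.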

Test [15] is described as follows: qHTS of pediatric cancer cell lines to identify multiple opportunities for drug repurposing: Confirmatory screen for NB-EBc1 cells (AID 1347115).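 Further: potency means the concentration at half of the fitted maximal effect; cells exposed to compound for 48 h before the viability read; nearly all actives have a fitted effect of over 45% in size.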 Summed up: as §2
Test [16] can be described thus: qHTS of pediatric cancer cell lines to identify multiple opportunities for drug repurposing: Confirmatory screen for control Hh wild type fibroblast cells (AID 1347121). Further: nearly all actives have a fitted effect of over 70% in size. Summed up: as §2
The nature of test [17]: qHTS of pediatric cancer cell lines to identify multiple opportunities for drug repurposing: Confirmatory screen for Saos-2 cells (AID 1347127). Further: potency means the concentration at half of the fitted maximal effect; nearly all actives have a fitted effect of over 60% in size. The method, boiled down:
as §2

With `CCC(C(=O)OCCN1CCOC(c2ccccc2)C1C)c1ccccc1` (stereo unspecified), the Potency result in test [1], in test [2], in [3], in test [4] and in test [5] was “inactive” in each case.

Consider `CCC(CN)=C(c1ccccc1)c1ccccc1`, for which the Potency entry in test [1], in test [2], in test [3], in test [4] and in test [5] was “inactive” each time.

For `Cc1oc(-c2ccccc2)nc1CCC(=O)c1ccc(CC2SC(=O)NC2=O)cc1` (stereo unspecified), the Potency entry in test [1], in test [2], in [3], in test [4] and in test [5] was “inactive” in each case.

For the molecule `CCOC(=O)Cn1cccc1-c1nc(-c2ccc(OC)cc2)c(-c2ccc(OC)cc2)s1`, the Potency result in [1], in test [2], in [3], in test [4] and in test [5] was “inactive” in each case.

Consider `CC[N+](CC)(CC)CCOC(=O)C(C1CCCC1)C1CCCC1`, for which the Potency entry in test [1], in test [2], in [3], in [4] and in test [5] was “inactive” each time.

For `CCC[C@H](N[C@@H](C)C(=O)N1[C@H](C(=O)O)C[C@@H]2CCCC[C@@H]21)C(=O)OCC`, the Potency result in test [1], in test [2], in test [3], in test [4] and in [5] was “inactive” throughout.

Turning to `CCCCN(CCCC)C(C(N)=O)c1ccc(OC)cc1` (stereo unspecified), the Potency entry in test [1], in test [2], in [3], in [4] and in [5] was “inactive” throughout.

For `CCOC(=O)c1ccc(O)c(O)c1`, the Potency result in [1], in test [2], in test [3], in test [4] and in test [5] was “inactive” each time.

On to `Nc1nc(=O)n([C@@H]2O[C@H](CO)[C@@H](O)[C@@H]2F)cc1I`, for which the Potency entry in [1], in [2], in [3], in [4] and in test [5] was “inactive” throughout.

As to `CCCCCOc1ccc(C2SC(=O)NC2=O)cc1OCC` (stereo unspecified), the Potency entry in [1], in test [2], in test [3], in [4] and in test [5] was “inactive” each time.

`C[C@@H](C1=C(CCN(C)C)Cc2ccccc21)c1ccccn1`: the Potency result in [1], in [2], in test [3], in test [4] and in [5] was “inactive” each time.

Regarding `C[N+](C)(CCOc1ccccc1)Cc1cccs1`, the Potency result in test [1], in test [2], in [3], in test [4] and in test [5] was “inactive” each time.

On to `Cc1ccc(/C=N/n2c(-c3ccccc3)csc2=S)cc1`, for which the Potency entry in test [1], in test [2], in [3], in [4] and in [5] was “inactive” each time.

Regarding `CC(C)(C)C(O)/C=C/c1ccc2c(c1)OCO2` (stereo unspecified), the Potency entry in test [1], in test [2], in test [3], in test [4] and in [5] was “inactive” in each case.

Regarding `CCCCC(=O)OCC(=O)[C@H]1[C@H](C)C[C@H]2[C@@H]3C[C@H](F)C4=CC(=O)C=C[C@]4(C)[C@@]3(F)[C@@H](O)C[C@@]21C`, the Potency entry in [1], in [2], in [3], in [4], in [5] and in test [9] was “inactive” throughout. The Potency in test [6] was 18.5 µM (active); in test [7] it was 10.4 µM (active); in [8] it was 23.3 µM (active); in test [10] it was 18.5 µM (active); in [11], 29.3 µM (active); in [12] it was 20.8 µM (active). Moreover, the Potency in [13] is 14.7 µM (active).

For the molecule `CCC1(c2cnc[nH]2)Cc2ccccc2C1`, the Potency entry in test [1], in test [2], in [3], in test [4], in test [5] and in [14] was “inactive” throughout. Moreover, the Potency entry in test [8] and in test [16] was “inactive” throughout. The Potency in test [7] was 3.29 µM (active); in [15], 20.8 µM (active); in test [10] it was 14.7 µM (active); in test [11], 16.5 µM (active); in [12] it was 16.5 µM (active); in test [13], 10.4 µM (active). The Potency in test [17] was 9.27 µM (active).

In the case of `Cc1nc(C2CCCCC2)c(-c2ccc(S(N)(=O)=O)c(F)c2)o1`, the Potency entry in [1], in test [2], in test [3], in test [4] and in test [5] was “inactive” each time.

With `CCCOc1ccc2c(c1)CC[C@@H]1[C@@H]2CC[C@]2(C)C(OC)CC[C@@H]12` (stereo partly specified), the Potency entry in test [1], in [2], in [3], in test [4] and in test [5] was “inactive” in each case.

Regarding `OCCOCCN1CCN(C(c2ccccc2)c2ccc(Cl)cc2)CC1` (stereo unspecified), the Potency entry in [1], in test [2], in test [3], in test [4] and in test [5] was “inactive” each time.

For `CN1C(CSCC(F)(F)F)Nc2cc(Cl)c(S(N)(=O)=O)cc2S1(=O)=O` (stereo unspecified), the Potency result in [1], in test [2], in test [3], in test [4] and in test [5] was “inactive” throughout.

In the case of `CC(Oc1c(Cl)cccc1Cl)C1=NCCN1` (stereo unspecified), the Potency result in [1], in [2], in test [3], in test [4] and in test [5] was “inactive” throughout.

For the molecule `Cc1cccc(N(C)C(=S)Oc2ccc3c(c2)CCC3)c1`, the Potency entry in test [1], in [2], in [3], in test [4] and in test [5] was “inactive” in each case.

On to `CC(=O)[C@H]1CC[C@H]2[C@@H]3C=CC4=CC(=O)CC[C@@]4(C)[C@@H]3CC[C@]12C`, for which the Potency result in test [1], in test [2], in [3], in test [4] and in test [5] was “inactive” each time.

With `Fc1ccc(C(c2ccc(F)cc2)N2CCNCC2)cc1`, the Potency result in [1], in [2], in [3], in test [4] and in test [5] was “inactive” throughout.

`Cc1nc2n(c(=O)c1CCN1CCC(C(=O)c3ccc(F)cc3)CC1)CCS2`: the Potency entry in test [1], in test [2], in test [3], in test [4] and in test [5] was “inactive” throughout.

On to `C=CCOc1cc(Cl)ccc1C(=O)NCCN(CC)CC`, for which the Potency result in test [1], in test [2], in [3], in test [4] and in [5] was “inactive” each time.

As to `COC(=O)C1=C(C)NC(COC(N)=O)=C(C(=O)OC(C)C)C1c1cccc(Cl)c1Cl` (stereo unspecified), the Potency result in test [1], in test [2], in test [3], in test [4] and in test [5] was “inactive” throughout.

Take `Cc1c(C)c2c(c(C)c1OC(=O)CCC(=O)OCCO)CC[C@@](C)(CCC[C@H](C)CCC[C@H](C)CCCC(C)C)O2`: the Potency entry in test [3], in test [4] and in test [5] was “inactive” each time.

Take `CC(C)C[C@@H]1[C@H](c2ccccc2)OC(=O)N1CCCN1CCCCCC1`: the Potency entry in test [2], in [3], in test [4] and in test [5] was “inactive” each time.

Take `Nc1cc(C(F)(F)F)ccc1S`: the Potency entry in test [2], in [3] and in test [4] was “inactive” throughout.

For `O=C(OCC(O)CO)c1ccccc1Nc1ccnc2c(C(F)(F)F)cccc12` (stereo unspecified), the Potency entry in test [2], in [3] and in [5] was “inactive” in each case.
